Holding throughout (assay): PBM binding z-score (relative to random genomic background probes); higher = stronger binding; sequences stand for … in GC…GCGATTGACAGCGTAGAATGAAGG
Assay [1] concerns FXR:RXRa (NR concentration 270 nM, RXRa partner concentration 90 nM). The method in brief:
(§1)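 Random background probes are the reference for binding z-scores. These scores derive from regression-normalized fluorescence on custom Agilent 4×180K protein-binding microarrays incubated 1 h with ligand-free nuclear receptor dimers. Binding was detected with antibodies against each partner (one per run).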

The subject of assay [2] is LXRa:RXRa (NR concentration 270 nM, RXRa partner concentration 90 nM). The method in brief:
as §1

Assay [3] concerns LXRa homodimer (NR concentration 270 nM). The method in brief:
as §1

Assay [4] concerns LXRb:RXRa (NR concentration 270 nM, RXRa partner concentration 90 nM). The method in brief:
as §1

Assay [5] has as its system LXRb homodimer (NR concentration 270 nM). The method in brief: as §1
Assay [6] has as its system PPARa:RXRa (NR concentration 270 nM, RXRa partner concentration 90 nM). The method in brief: as §1
Assay [7] relates to PPARg:RXRa (NR concentration 180 nM, RXRa partner concentration 90 nM). The method in brief:
as §1

Assay [8] relates to PPARg:RXRa 270nM:90nM, anti-RXR (NR concentration 270 nM, RXRa partner concentration 90 nM). The method in brief:
as §1

Assay [9] has as its system PPARg:RXRa 30nM:10nM, anti-RXR (NR concentration 30 nM, RXRa partner concentration 10 nM). The method in brief:
as §1

For assay [10], the system named is PPARg:RXRa 90nM:30nM, anti-RXR (NR concentration 90 nM, RXRa partner concentration 30 nM). The method in brief:
as §1

For assay [11], the system named is PPARg:RXRa DBDmut IVT, anti-RXR (DBD mutation: RXRa K156A/R161A, NR concentration 270 nM, RXRa partner concentration 90 nM). The method in brief:
as §1

In assay [12] the test system is PPARg:RXRa IVT, anti-PPARg (NR concentration 270 nM, RXRa partner concentration 90 nM). The method in brief: as §1
The subject of assay [13] is PPARg DBDmut:RXRa IVT, anti-PPARg (DBD mutation: PPARg1 K132A/R137A, NR concentration 270 nM, RXRa partner concentration 90 nM). The method in brief:
as §1

Assay [14] relates to PPARg DBDmut IVT, anti-PPARg (DBD mutation: PPARg1 K132A/R137A, NR concentration 270 nM). The method in brief: as §1
Assay [15] deals with PPARg homodimer (NR concentration 180 nM). The method in brief: as §1
In assay [16] the test system is PXR:RXRa (NR concentration 270 nM, RXRa partner concentration 90 nM). The method in brief:
as §1

Assay [17] deals with PXR homodimer (NR concentration 270 nM). The method in brief:
as §1

In assay [18] the test system is RARa:RXR (NR concentration 270 nM, RXRa partner concentration 90 nM). The method in brief:
as §1

In assay [19] the test system is RARa homodimer (NR concentration 270 nM). The method in brief: as §1
Assay [20] relates to RARb:RXRa (NR concentration 270 nM, RXRa partner concentration 90 nM). The method in brief: as §1

Consider CATACAGGATCAGCTAGGCCAGAGTAGGGACGGC, for which the PBM binding z-score was -0.21 in assay [1]; -0.464 in [2]; 0.0266 in assay [3]; -0.7 in assay [4]; -0.0365 in assay [5]; -0.466 in assay [6]. Moreover, the PBM binding z-score in assay [7] was 0.558; in [8] it was -0.422; in [9], -0.274; in [10] it was -0.505; in [11] it was -0.103; in assay [12], -0.208. Moreover, the PBM binding z-score is 0.289 in [13]; 0.351 in assay [14]; 0.422 in [15]; -0.609 in [16]; -0.0917 in assay [17]; -0.441 in assay [18]. The values for the PBM binding z-score in assay [19] and in [20] were 0.241 and -0.093, respectively.

Consider TCTACCAGGCCAGAGGGTCACTCAAGAGGTACGG, for which the PBM binding z-score is 1.36 in [1]; 1.24 in assay [2]; -0.237 in [3]; 1.38 in assay [4]; -0.315 in assay [5]; 2.65 in assay [6]. Besides, the PBM binding z-score in assay [7] came to 2.06; in [8], 3.41; in [9], 3.25; in assay [10], 3.44; in [11], 1.61; in assay [12], 1.75. For the same sequence, the PBM binding z-score in assay [13] is -0.383; in assay [14], -0.224; in [15] it was 1.12; in [16] it was 1.82; in assay [17], -0.126; in assay [18], 2.67. For the same sequence, the PBM binding z-score in [19] is 0.116; in assay [20] it was 2.51.

For the sequence TCTAGTTGGTCCAAGGTCACACACTCGAAATGCG, the PBM binding z-score amounted to 3.91 in [1]; 3.59 in assay [2]; 1.87 in assay [3]; 3.54 in assay [4]; 0.734 in [5]; 4.18 in assay [6]. The PBM binding z-score was determined as 4.19 in assay [7]; 5.58 in assay [8]; 4.56 in [9]; 5.7 in [10]; 2.28 in assay [11]; 3.07 in assay [12]. Further, the PBM binding z-score is 1.36 in assay [13]; 0.797 in assay [14]; 3.08 in [15]; 4.21 in assay [16]; 1.63 in assay [17]; 4.31 in assay [18]. Also, the PBM binding z-score in assay [19] was 1.96; in [20], 3.53.

As to CCTACTGGGCCACGAAAGGACATTGATTCAGTGA, the PBM binding z-score in [1] was 0.276; in assay [2], 0.0312; in assay [3], 0.0181; in assay [4], -0.441; in [5], -0.67; in assay [6], 0.738. Further, the PBM binding z-score in assay [7] is 1.63; in [8], 1.22; in [9] it was -0.124; in assay [10] it was 0.606; in [11], 4.98; in assay [12], 5.21. Besides, the PBM binding z-score in assay [13] is 0.3; in [14] it was -0.299; in [15], 0.467; in assay [16], -0.024; in [17], -0.134; in assay [18], 0.342. The PBM binding z-score is 0.45 in assay [19] and 1.11 in assay [20].

In the case of AGTCAAAGTTCAGGACGAGGTAACATAAAGCACG, the PBM binding z-score came to 4.23 in assay [1]; 4.01 in assay [2]; 1.38 in [3]; 2.25 in assay [4]; 0.512 in assay [5]; 3.45 in assay [6]. The PBM binding z-score was 4.84 in [7]; 4.91 in [8]; 2.27 in assay [9]; 4.16 in assay [10]; -0.187 in [11]; 1.85 in assay [12]. For the same sequence, the PBM binding z-score in [13] was 1.18; in assay [14], 0.12; in [15], 2.12; in [16], 3.37; in assay [17] it was 1.47; in assay [18], 3.33. The PBM binding z-score in assay [19] was 0.906; in assay [20], 4.15.

As for CCTAGTTGGTGAGGAGGTCACACACCGGATATGA, the PBM binding z-score amounted to 2.72 in [1]; 3.07 in assay [2]; 1.61 in assay [3]; 3.19 in assay [4]; 0.489 in assay [5]; 3.86 in assay [6]. Further, the PBM binding z-score in assay [7] came to 2.06; in assay [8], 3.07; in assay [9], 1.4; in assay [10] it was 2.31; in assay [11], 0.486; in assay [12], 2.56. Further, the PBM binding z-score worked out at 0.735 in assay [13]; 0.147 in assay [14]; 3.46 in assay [15]; 3.86 in [16]; 1.61 in [17]; 4.11 in [18]. The PBM binding z-score in [19] came to 1.97; in assay [20], 3.1.

These data come from the supplement of paper PMC6555819.
